Source: PubChem BioAssay (National Center for Advancing Translational Sciences (NCATS))
BRCA1 expr up – BRCA1 expression activation | MCF7-BRCA1-FFLuc reporter, luminescence, 48 h; response scale: scaled: vehicle 0%, 10 µM genistein 100% | Potency, µM (doses to about 46.1 µM), for inactives: top-dose activation, hits mostly activators | 380,000 compounds, 1.1% hits; note: potency is the fitted concentration of half-maximal effect; nearly all actives have a fitted effect of over 80% in size
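Luminescence from a BRCA1-driven firefly luciferase in MCF7 cells was the read-out, taken 15 min after substrate addition following 48 h compound exposure at 37 °C. Data were normalized to a 10 microM genistein control and DMSO vehicle.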
ELG1 repair inh – ELG1-dependent DNA repair inhibition; HEK293T ELG1-luciferase reporter, luminescence, 16 h; DNA damage induced by 5-fluorouridine; Potency, µM (doses to about 46.1 µM), inactives show at the top dose activity change, negative = inhibition, usual class: inhibitors; 330,000 compounds, 2.3% hits; note: potency is the fitted concentration of half-maximal effect; % is set by controls: 0 for no effect and ±100 for the full control effect; nearly all actives have a fitted effect of over 55% in size
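DMSO vehicle served as the neutral condition. Each well held 2,000 cells given 5-fluorouridine plus compound; after 16 hr at 37 °C/5% CO2, ONE-Glo was added and luciferase measured 30 min later.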
Gal4-VP16 FLuc – Gal4-VP16 reporter inhibition counter-screen; Drosophila S2 Gal4-VP16 UAS-luciferase, luminescence, 20 h; Potency, µM (doses to about 53.6 µM), for inactives: at the highest dose activity, negative = inhibition, usual class: inhibitors; 310,000 compounds, 3.5% hits;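 note: Gal4-VP16 expression switched on by copper sulfate through the metallothionein promoter; potency is the fitted concentration of half-maximal effect; % is set by controls: 0 for no effect and ±100 for the full control effect; nearly all actives have a fitted effect of over 50% in size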
RORg inh – blocks mouse ROR gamma transcriptional activity; 310,000 compounds, 5.4% hits; Drosophila S2 Gal4-RORgamma UAS-luciferase reporter, 20 h; P51450; Potency, µM (series often up to 53.6 µM), inactives show top-dose activity change, negative = inhibition, actives largely listed as inhibitors; AID 2551; note: potency is the fitted concentration of half-maximal effect; % is set by controls: 0 for no effect and ±100 for the full control effect; nearly all actives have a fitted effect of over 60% in size
Target sequence (P51450 whole entry, looked up, the tested form may be a part): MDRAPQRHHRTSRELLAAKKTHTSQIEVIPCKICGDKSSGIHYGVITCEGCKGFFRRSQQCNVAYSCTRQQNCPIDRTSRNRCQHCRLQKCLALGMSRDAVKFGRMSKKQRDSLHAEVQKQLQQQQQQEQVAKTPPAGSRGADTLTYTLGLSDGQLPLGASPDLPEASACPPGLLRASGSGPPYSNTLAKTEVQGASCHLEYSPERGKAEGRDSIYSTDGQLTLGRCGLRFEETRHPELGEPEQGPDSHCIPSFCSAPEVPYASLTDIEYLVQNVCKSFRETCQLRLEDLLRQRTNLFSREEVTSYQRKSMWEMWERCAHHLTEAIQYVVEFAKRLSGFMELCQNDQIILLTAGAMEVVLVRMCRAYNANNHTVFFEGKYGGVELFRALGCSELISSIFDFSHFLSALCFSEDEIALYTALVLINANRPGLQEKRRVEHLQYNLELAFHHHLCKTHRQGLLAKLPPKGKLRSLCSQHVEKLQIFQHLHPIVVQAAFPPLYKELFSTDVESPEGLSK
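Read-out: Photinus luciferase luminescence; inhibitors lower reporter signal. Insect Schneider cells with Gal4-ROR gamma fusion under metallothionein promoter, UAS reporter; 700 uM final copper sulfate induction, 20 hr, ambient temperature.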
p53 reactivation – restores transcriptional activity of mutant p53. H1299 p53-A138V BP100-luciferase reporter, luminescence, 24 h. Potency, µM (series often up to 92.2 µM), without a hit: top-dose activity change, positive = activation, actives largely listed as activators. 320,000 compounds, 0.063% hits; note: potency is the fitted concentration of half-maximal effect; % of control where 0% means no effect; nearly all actives have a fitted effect of over 45% in size
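p53-null H1299 cells stably carrying temperature-sensitive p53-A138V and a BP100-luciferase reporter were pinned with compounds (4-point, 1:5 series) and held 24 hrs at 37 deg C. Luminescence was read 10 min after detection reagent.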
Giardia kill – Giardia lamblia killing | 340,000 compounds, 0.15% hits | activity change, % at 7.66 µM, hits read low | Giardia lamblia trophozoite viability | AID 540267; in the data active = activity change below about -80%; inconclusive = between about -30% and that limit;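 note: parasites exposed to compound for two days anaerobically before the ATP read; % is set by controls: 0 for no effect and ±100 for the full control effect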
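Luminescent ATP signal served as the viability read-out, measured 15-30 min after adding ATP detection reagent to trophozoites that had been incubated with compounds for 48 hrs at 37 deg C anaerobically at 100 cells/well.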
Starred values were filed as active, the others as inactive; ? = inconclusive; / = no result shown; [ ] = dose if it differs, or a comment. Compounds with a hit are over-represented: about 7.6% of the library has one in this group of screens. Unless noted, calls come from the whole dose curve; as a rule, active = well fitted curve in the direction sought with a large enough effect; inconclusive = small, poorly fitted or top-dose-only effect, or another doubt; inactive = no such curve, though single readings can be large; an effect the other way counts as inactive or inconclusive.

SMILES | BRCA1 expr up | ELG1 repair inh | Gal4-VP16 FLuc | RORg inh | p53 reactivation | Giardia kill
Cc1ccc(NC(=O)c2nc(S(=O)(=O)Cc3ccccc3F)ncc2Cl)cc1C | -29% | / | / | / | / | /
Cc1ccccc1C(=O)NC(=S)Nc1ccccc1C(F)(F)F | -25% | -17% | ? | 0.79µM* | 7% | -1
O=C(CCCCCNC(=O)c1ccccc1)N/N=C/c1ccccc1O | -44% | ? | 20µM* | 6.3µM* | 20% | 9
CC(Nc1nc(-c2ccncc2)nc2ccccc12)c1ccccc1 (configuration not stated) | -18% | -6% | -2% | ? | -1% | -5
COc1cc(/C=N/NC(=O)c2cc(O)cc(O)c2)ccc1OC(=O)c1ccccc1 | -10% | 12% | -3% | -29% | 6% | 4
CCOC(=O)C1=C(C)C/C(=N\NC(=O)c2ccccc2O)CC1 | 10% | ? | 10µM* | 5µM* | 12% | -6
COc1cc(/C=N/NC(=O)c2nc(-c3ccccc3)n(-c3ccccc3)n2)ccc1O | -7% | ? | -6% | -1% | -8% | -17
COc1cc(C(Nc2ccccn2)c2ccc3ccc(C)nc3c2O)cc(OC)c1O (configuration not stated) | -99% | ? | 13µM* | 7.1µM* | -30% | -5
N=c1c2c3c(sc2nc2n1CCCCC2)CCCCC3 | 82% | ? | -2% | 38% | 10% | 1
N#Cc1cccc(-c2csc(C(O)c3ccc(F)cc3)n2)c1 (configuration not stated) | 7.9µM* | / | / | / | / | /
CSc1nc2ccc3nc(NC(=O)C4COc5ccccc5O4)sc3c2s1 (configuration not stated) | 0% | ? | -19% | 10µM* | 6% | -19
CCc1ccc(NC(=O)c2nc(S(=O)(=O)Cc3ccccc3)ncc2Cl)cc1 | / | ? | 3.2µM* | 0.28µM* | -42% | /
COc1cc(-c2nnc3sc(-c4ccco4)nn23)cc(OC)c1OC | -20% | -24% | 0% | ? | -8% | 7
CN(C)c1ccc(-c2noc(C3CCN(C(=O)Nc4ccc(Cl)cc4)CC3)n2)cc1 | 0% | ? | 1% | -2% | 11% | 0
COc1cc2c(cc1OC)-c1c(OC)c(OC)cc3ccnc(c13)C2=O | -57% | ? | -9% | -31% | -9% | -84*
O=C1c2ccccc2-c2onc3ccc(N4CCCC4)c1c23 | -51% | ? | -9% | ? | 17% | 28
COc1ccc(C(=O)NC(=S)NCc2ccccc2)cc1 | 42% | ? | 22µM* | 7.1µM* | 18% | -15
COc1ccc(CN2C(=O)C(CC(=O)NCCCN(C)C)CC(C(=O)N3CCOCC3)=C2C)cc1 (configuration not stated) | 5% | / | / | / | / | /
COc1ccc(-c2noc(CN3CCCCC3c3nccn3C)n2)cc1 (configuration not stated) | 1% | 0% | ? | 3.5µM* | -4% | 25
O=C(/C=C/c1ccccc1)NC(=S)Nc1ccccc1O | ? | ? | ? | ? | ? | -26
NC(=O)c1c(NC(=S)Nc2ccc(F)cc2)sc2c1CCCC2 | 0% | 7% | -87% | 10µM* | 4% | 0
COc1ccc(Nc2nc(-c3ccc4c(c3)NC(=O)CO4)cs2)cc1 | 7% | 16µM* | 7% | 43% | 0% | ?
CC(=O)N1CCN(c2ccc(NC(=S)NC(=O)/C=C/c3ccccc3)cc2)CC1 | / | 12% | -2% | -33% | ? | /
O=C(/C=C/c1ccc(Br)cc1)NC(=O)c1ccccc1O | 74% | ? | -29% | ? | -2% | 3
O=C(Nc1nccs1)c1csc2c1CCCC2 | -2% | ? | 10µM* | ? | 19% | -10
SMILES | BRCA1 expr up | ELG1 repair inh | Gal4-VP16 FLuc | RORg inh | p53 reactivation | Giardia kill
O=C(NNS(=O)(=O)c1ccc(C(=O)NC2CCCC2)cc1)c1ccncc1 | 14% | -5% | -2% | -12% | 10% | -8
Cc1ccc(N2C(=O)CC(Sc3nc(C)cc(C)n3)C2=O)cc1 (configuration not stated) | -38% | ? | -23% | ? | -60% | 14
CCOC(=O)c1ccc(NC(=S)NCCc2ccccc2)cc1 | -39% | 3% | ? | 8.9µM* | 7% | 3
CN(C)c1ccc(C(=O)N=c2sccn2C)cc1[N+](=O)[O-] | 11µM* | ? | 21% | 19% | ? | -11
O=C(NC1=NCCS1)c1ccccc1Cl | 21% | 15% | 2% | -1% | 4% | 6
Cc1cc(OCCn2cnc3ccccc3c2=O)ccc1[N+](=O)[O-] | 5% | 10% | 0% | 22% | -10% | -4
COc1ccccc1NC(=O)CSc1ncn(-c2ccccc2)n1 | -14% | -24% | 1% | ? | -4% | 22
O=S(=O)(c1cccc(C(F)(F)F)c1)N1CCC(CO)(CCCc2ccccc2)CC1 | -20% | -7% | -17% | 40% | / | 9
COc1ccc(/C=N/NC(=O)c2cccc([N+](=O)[O-])c2)cc1OC | 1% | 1% | -2% | -39% | 2% | 15
CN(Cc1ccccc1)C(=O)c1ccc(NC(=O)Cc2ccc(NC(=O)C3CCN(C(=O)C4CCCCC4)CC3)cc2)cc1 | 0% | / | / | / | / | -7
CC(=O)N1CCN(c2ccc(NC(=O)c3cccc(Cl)c3)cc2)CC1 | 11µM* | ? | -11% | ? | 23% | -12
Cc1ccccc1C(=O)N1CCC(C(=O)Nc2ccc(S(=O)(=O)N3CCCCC3)cc2)CC1 | -44% | 15µM* | ? | ? | -38% | 7
CCOC(=O)c1c(C)c(C(=O)Nc2ccc(F)cc2)c(C)n1C | 9% | 2% | 5% | 16% | 4% | 23
CCN(CC)C(=O)c1cc(C(C)(C)C)c(O)c(C(C)(C)C)c1 | 2% | 2% | -3% | 10µM* | -8% | 14
COc1ccc(CN2CCN(Cc3nc4ccccc4s3)CC2CCO)c(C)c1C (configuration not stated) | -56% | 16µM* | 5% | ? | 4% | -23
COc1cc(NC(=O)C/C(C)=N/NC(=O)C2CCCCC2)c(OC)cc1Cl | -42% | 16% | -9% | 2% | 1% | 5
COc1ccc2nc(N3CCCC3)c(C#N)cc2c1 | 37% | ? | 11% | 11% | 5% | -19
Cc1cnn(C(=S)NCC2CCCO2)c1 (configuration not stated) | 15% | ? | ? | 14µM* | 8% | -3
Cc1cc(C)nc(N/N=C/C=C/c2ccccc2)n1 | 45% | ? | 7.9µM* | 1.3µM* | 22% | 7
COC(=O)CNC(=S)NC(=O)c1ccc(C(C)(C)C)cc1 | 8% | 11% | -22%[10 µM] | 6.3µM* | 5% | 2
CCOC(=O)C1(CCOc2ccccc2)CCN(Cc2nccn2CC)CC1 | -24% | ? | ? | 5µM* | -1% | 2
